The panel holds about 79,000 compounds, 15% with a hit somewhere; the sample as a whole holds those more often. Activity calls are given as the source filed them. No stated cut-off is given here; in the data, active means growth inhibition above about 70%; inactive means the rest.
Tests used:
[1] = NCI Yeast Anticancer Drug Screen. Data for the wt1 strain (AID 149);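 further: 0% = growth of vehicle-treated wt1 cultures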; conditions: S. cerevisiae wt1 strain (SPY 50644) growth inhibition, hits give high values
Method in brief: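 Each compound is tested on wt1 yeast and the loss of growth versus vehicle gives the inhibition value.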

[2] = NCI Yeast Anticancer Drug Screen. Data for the rad50EPP+ strain (AID 151);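 further: 0% = growth of vehicle-treated control cultures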; conditions: S. cerevisiae rad50 mutant strain, hits give high values
Method in brief: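 Measured: growth inhibition of rad50EPP+ yeast. Reference: vehicle-treated controls. Screen uses strains with defined genetic alterations in DNA damage repair or cell cycle control.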

[3] = NCI Yeast Anticancer Drug Screen. Data for the mgt1 strain (AID 153); conditions: S. cerevisiae mgt1 mutant growth inhibition, hits give high values
Method in brief: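 Compounds were applied to mgt1 mutant yeast, and growth was then compared against vehicle-treated control cultures to give percent inhibition.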

[4] = NCI Yeast Anticancer Drug Screen. Data for the rad50 strain (AID 155);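 further: 0% = growth of vehicle-only cultures of the same strain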; conditions: S. cerevisiae rad50 strain growth inhibition, hits give high values
Method in brief: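 Vehicle-treated cultures provide the reference for the growth inhibition reported for compound-exposed, repair-deficient yeast.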

[5] = NCI Yeast Anticancer Drug Screen. Data for the mec2-1 strain (AID 157); conditions: S. cerevisiae mec2-1 strain, hits give high values
Method in brief: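 Compounds were applied to mec2-1 yeast cells. Their growth was then compared with that of vehicle-treated cultures to give growth inhibition.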

[6] = NCI Yeast Anticancer Drug Screen. Data for the rad14 strain (AID 159);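 further: 0% = growth of vehicle-treated control cultures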; conditions: S. cerevisiae rad14 strain growth inhibition, hits give high values
Method in brief: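 Inhibition of growth is reported for a repair-deficient yeast mutant following compound treatment, calculated relative to cultures that received vehicle.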

[7] = NCI Yeast Anticancer Drug Screen. Data for the sgs1 mgt1 strain (AID 161);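 further: 0% = growth of cultures given vehicle only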; conditions: S. cerevisiae sgs1 mgt1 strain, hits give high values
Method in brief: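 Compounds are added to genetically altered yeast, and growth is compared with cultures given vehicle alone to give percent inhibition.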

[8] = NCI Yeast Anticancer Drug Screen. Data for the CLN2oe strain (AID 163);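 further: 0% = growth of vehicle-only control cultures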; conditions: S. cerevisiae CLN2oe strain, hits give high values
Method in brief: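 Cells of an engineered yeast line with disturbed cell-cycle regulation are treated with compound. Inhibition of growth is then calculated relative to the vehicle-treated reference.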

[9] = NCI Yeast Anticancer Drug Screen. Data for the cln2 rad14 strain (AID 165);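 further: 0% = growth equal to vehicle treated cultures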; conditions: S. cerevisiae cln2 rad14 strain, hits give high values
Method in brief: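 Strain: cln2 rad14 yeast, altered in cell cycle control and DNA damage repair. Read-out: growth inhibition vs vehicle.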

[10] = NCI Yeast Anticancer Drug Screen. Data for the bub3 strain (AID 167); conditions: S. cerevisiae bub3 mutant strain, hits give high values
Method in brief: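 Mutant yeast screening strain plus compound; vehicle-treated cultures serve as the 0% inhibition reference.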

[11] = NCI Yeast Anticancer Drug Screen. Data for the wt2 strain (AID 169); conditions: S. cerevisiae wt2 strain growth inhibition, hits give high values
Method in brief: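 Growth of compound-treated yeast is measured and expressed as inhibition relative to vehicle-only controls.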

[12] = NCI Yeast Anticancer Drug Screen. Data for the mlh1 strain (AID 171);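 further: 0% = growth of vehicle-treated control cultures of the same strain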; conditions: S. cerevisiae mlh1 strain growth inhibition, hits give high values
Method in brief: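 Test agents were incubated with yeast bearing a defined DNA damage repair or cell cycle control alteration; values are growth inhibition normalised to vehicle-treated cultures.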

[13] = NCI Yeast Anticancer Drug Screen. Data for the sgs1 strain (AID 173);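 further: 0% = growth of vehicle-only control cultures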; conditions: S. cerevisiae sgs1 mutant, hits give high values
Method in brief: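 Strain with an altered DNA repair or cell cycle pathway exposed to compound. Growth then measured. Value = inhibition versus vehicle control.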

[14] = NCI Yeast Anticancer Drug Screen. Data for the mlh1 rad18 strain (AID 175); conditions: S. cerevisiae mlh1 rad18 strain growth inhibition, hits give high values
Method in brief: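 A repair-deficient yeast strain is exposed to test compound, and growth is scored relative to vehicle-treated controls.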

[15] = at 5.0 µM (retest, dose inferred, filed as 0.5)
[16] = at 50.0 µM (retest, dose inferred, filed as 5.0)

Measured: growth inhibition

CCCCN(CCCC)CC(C(C)=O)C(c1ccccc1)c1c(O)c2ccccc2oc1=O (stereo not drawn)
active: [4]; at 50.0 µM 71.3% | [7]; at 50.0 µM 84.2% | [9]; at 50.0 µM 81.5% | [10]; at 50.0 µM 74.5% | [14]; at 50.0 µM 76.8%
inactive: [1]; at 1.2 µM 0% | [1]; at 3.7 µM -1% | [1]; at 11.0 µM -1% | [1]; at 33.0 µM -3% | [1]; at 100.0 µM -4% | [2]; at 1.2 µM -7% | [2]; at 3.7 µM -5% | [2]; at 11.0 µM -6% | [2]; at 33.0 µM -8% | [2]; at 100.0 µM -3% | [3]; at 1.2 µM 1% | [3]; at 3.7 µM 2% | [3]; at 11.0 µM 3% | [3]; at 33.0 µM 0% | [3]; at 100.0 µM -1% | [4]; at 1.2 µM 2% | [4]; at 3.7 µM 2% | [4]; [15] 22% | [4]; at 11.0 µM 4% | [4]; at 33.0 µM 3% | [4]; [16] 22% | [4]; at 100.0 µM 1% | [5]; at 1.2 µM 3% | [5]; at 3.7 µM 2% | [5]; [15] 25% | [5]; at 11.0 µM -1% | [5]; at 33.0 µM -1% | [5]; [16] 25% | [5]; at 50.0 µM 69.6% | [5]; at 100.0 µM 5% | [6]; at 1.2 µM 5% | [6]; at 3.7 µM 3% | [6]; at 11.0 µM 2% | [6]; at 33.0 µM -2% | [6]; at 100.0 µM -24% | [7]; [15] 10% | [7]; [16] 10% | [8]; at 1.2 µM 1% | [8]; at 3.7 µM 6% | [8]; at 11.0 µM 5% | [8]; at 33.0 µM -2% | [8]; at 100.0 µM -3% | [9]; [15] 51% | [9]; [16] 51% | [10]; at 1.2 µM 4% | [10]; at 3.7 µM 2% | [10]; [15] 4% | [10]; at 11.0 µM 15% | [10]; at 33.0 µM 22% | [10]; [16] 4% | [10]; at 100.0 µM 6% | [11]; at 1.2 µM 0% | [11]; at 3.7 µM -1% | [11]; at 11.0 µM 0% | [11]; at 33.0 µM -1% | [11]; at 100.0 µM 4% | [12]; at 1.2 µM 0% | [12]; at 3.7 µM -2% | [12]; at 11.0 µM -2% | [12]; at 33.0 µM 1% | [12]; at 100.0 µM -28% | [13]; at 1.2 µM -4% | [13]; at 3.7 µM -6% | [13]; at 11.0 µM -7% | [13]; at 33.0 µM -4% | [13]; at 100.0 µM 9% | [14]; [15] 22% | [14]; [16] 22%

CC1CC(C)CC(C)C(O)/C(C#N)=C/C=C/CC(C2CCCC2C(=O)O)OC(=O)CC(O)C(C)C1 (stereo not drawn)
inactive: [2]; at 1.2 µM -17% | [2]; at 3.7 µM 21% | [2]; at 11.0 µM 68% | [7]; [15] 15% | [7]; [16] 2% | [9]; [15] 8% | [9]; [16] -20% | [10]; [15] 10% | [10]; [16] -7%
active: [1]; at 1.2 µM 97% | [1]; at 3.7 µM 99% | [1]; at 11.0 µM 99% | [1]; at 33.0 µM 99% | [1]; at 100.0 µM 98% | [2]; at 33.0 µM 93% | [2]; at 100.0 µM 97% | [4]; at 1.2 µM 94% | [4]; at 3.7 µM 97% | [4]; [15] 98% | [4]; at 11.0 µM 97% | [4]; at 33.0 µM 97% | [4]; [16] 98% | [4]; at 50.0 µM 92.6% | [4]; at 100.0 µM 97% | [5]; at 1.2 µM 96% | [5]; at 3.7 µM 98% | [5]; [15] 99% | [5]; at 11.0 µM 98% | [5]; at 33.0 µM 98% | [5]; [16] 99% | [5]; at 50.0 µM 94.5% | [5]; at 100.0 µM 98% | [6]; at 1.2 µM 98% | [6]; at 3.7 µM 98% | [6]; at 11.0 µM 98% | [6]; at 33.0 µM 99% | [6]; at 100.0 µM 98% | [7]; at 50.0 µM 93.7% | [8]; at 1.2 µM 86% | [8]; at 3.7 µM 96% | [8]; at 11.0 µM 97% | [8]; at 33.0 µM 97% | [8]; at 100.0 µM 97% | [9]; at 50.0 µM 92.4% | [10]; at 1.2 µM 93% | [10]; at 3.7 µM 98% | [10]; at 11.0 µM 98% | [10]; at 33.0 µM 98% | [10]; at 50.0 µM 93.3% | [10]; at 100.0 µM 98% | [11]; at 1.2 µM 90% | [11]; at 3.7 µM 100% | [11]; at 11.0 µM 99% | [11]; at 33.0 µM 99% | [11]; at 100.0 µM 98% | [12]; at 1.2 µM 90% | [12]; at 3.7 µM 98% | [12]; at 11.0 µM 98% | [12]; at 33.0 µM 98% | [12]; at 100.0 µM 98%
